# Shown are actives, neighbours in structure and some others; about 0.97% of the full set was active somewhere.
# Mtb BioA inh = M. tuberculosis BioA enzyme inhibitors, primary screen, biochemical, plate reader, single point, HTS; purified M. tuberculosis BioA enzyme; inhibition, % at 9.99 µM; hit rate 0.096% among 360,000; in the data active = inhibition above about 40%; inconclusive = no clear call, values can overlap the other calls
# RecA intein inh = Mtb RecA intein splicing inhibitors, primary screen, biochemical, fluorescence, HTS | cell-free RecA intein splicing | inhibition, % (test concentration not listed) | hit rate 0.75% among 290,000; in the data active = inhibition above about 30%; inconclusive = no clear call, values can overlap the other calls
# Rv3671c inh = Rv3671c serine protease inhibitors, primary screen, biochemical, fluorescence polarization, M. tuberculosis H37Rv; hit rate 0.048% among 320,000; P9WHR9; inhibition, % at 5.96 µM; in the data active = inhibition above about 38%;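 note: extracellular domain of Rv3671c used as enzyme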
# FadD28 binding = inhibitors of FadD28 bisubstrate probe binding, primary screen, biochemical, fluorescence polarization, single point. Mycobacterium tuberculosis FadD28 fatty-acid-AMP ligase. inhibition, % at 12.5 µM. hit rate 0.22% among 360,000; in the data active = inhibition above about 8.5%, passing the limit was not always enough; inconclusive = no clear call, values can overlap the other calls
# UGM FP inh = M. tuberculosis UGM enzyme inhibitors, primary screen, biochemical, fluorescence polarization, single point | UDP-galactopyranose mutase (Mycobacterium tuberculosis (strain ATCC 25618 / H37Rv)), … | purified UGM, fluorescence polarization probe displacement | inhibition, % at 10 µM | hit rate 0.06% among 320,000; in the data active = inhibition above about 10%, passing the limit was not always enough; inconclusive = no clear call, values can overlap the other calls
# Target sequence (P9WIQ1 whole entry, looked up): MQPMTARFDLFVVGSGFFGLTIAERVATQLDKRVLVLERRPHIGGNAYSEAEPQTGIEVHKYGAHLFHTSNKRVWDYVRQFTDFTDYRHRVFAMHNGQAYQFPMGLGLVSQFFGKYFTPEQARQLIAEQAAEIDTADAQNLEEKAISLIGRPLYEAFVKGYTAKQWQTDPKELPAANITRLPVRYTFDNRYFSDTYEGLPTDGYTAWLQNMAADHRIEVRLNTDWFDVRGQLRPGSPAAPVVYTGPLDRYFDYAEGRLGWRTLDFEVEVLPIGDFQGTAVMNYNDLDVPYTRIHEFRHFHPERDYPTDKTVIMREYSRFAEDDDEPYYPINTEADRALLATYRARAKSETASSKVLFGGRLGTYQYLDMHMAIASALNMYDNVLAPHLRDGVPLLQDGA
# TcdB GH inh = TcdB glycohydrolase inhibitors, primary screen, biochemical, single point, plate reader. TcdB glycohydrolase enzymatic assay. inhibition, % at 9.99 µM. hit rate 0.24% among 350,000; in the data active = inhibition above about 10%
# Hits are given with their value; - = inactive; ? = inconclusive; . = not tested or not shown.
SMILES,Mtb BioA inh,RecA intein inh,Rv3671c inh,FadD28 binding,UGM FP inh,TcdB GH inh
N#C/C(N=Nc1ccccc1O)=N\Nc1ccccc1O,-,-,-,9.4,-,-
CCOC(=O)c1c(C)oc2c1C(=O)c1ccccc1C2=O,-,59,-,-,-,-
Cc1cccc(/C=N/NC(=O)c2c(-c3ccccc3)noc2C)c1O,-,.,-,-,-,-
COC(CNC(=O)c1cccnc1)OC,.,-,-,-,-,-
Cc1ccc2nc(N/N=C\c3ccc([N+](=O)[O-])o3)nc(-c3ccccc3)c2c1,-,42,-,-,-,.
O=C(C[C@H]1C[C@H]2c3cc(NC(=O)c4ccc5c(c4)OCO5)ccc3O[C@H]2[C@H](CO)O1)NCc1cc(F)ccc1F,-,.,.,.,.,-
Cc1ccc(C2C(C#N)=C(N)Oc3n[nH]c(-c4ccccc4)c32)o1 (stereo unspecified),.,87.5,-,-,-,.
CN1/C(=C/C=C/c2n(C)c3cc([N+](=O)[O-])c([N+](=O)[O-])cc3[n+]2C)C(C)(C)c2ccccc21,-,.,.,-,.,12
O=C(NC1CCCCC1)c1cccc2c1C(=O)c1ccc(N3CCC(Cc4ccccc4)CC3)cc1S2(=O)=O,-,.,-,-,19.1,-
CCSC1=N/C(=C\c2ccc(-c3ccccc3[N+](=O)[O-])o2)C(=O)S1,.,-,-,-,-,.
CC(C)Sc1nsc2nc(=O)c(/C=C3\C=Nc4ccccc43)c(N)n12,-,-,-,19,-,-
N#C/C(=C/C1=C(N2CCOCC2)C(=C/c2ccccc2)/CC1)C(=O)Nc1ccccc1F,-,.,.,9.9,.,-
O=C1N=NC2=C1c1c3ccccc3c(O)n1CC2,.,56.2,-,-,-,-
Cc1cc(C)n(-c2ccc(C(=O)O)cc2)n1,.,-,-,-,-,.
CC(C)(C)c1[nH]nc2c1C(c1ccccc1OC(=O)N1CCOCC1)C(C#N)=C(N)O2 (stereo unspecified),.,.,-,-,-,.
O=C(NCC1CCCO1)c1cccc2c1C(=O)c1ccc(N3CCC(Cc4ccccc4)CC3)cc1S2(=O)=O (stereo unspecified),-,.,-,-,19.0,.
CC(=O)c1cnc(N(C)C)s1,-,-,-,-,-,.
COc1cc(/C=C2\C(=O)N(c3ccccc3)N=C2C)ccc1Oc1ccc([N+](=O)[O-])cc1[N+](=O)[O-],.,.,-,-,-,.
Cc1ccc(C(=O)Nc2scc(-c3ccccc3)c2C(=O)O)cc1,-,-,-,-,-,12.0
CC1CCN(c2ccc3c(c2)S(=O)(=O)c2cccc(C(=O)NC[C@@H]4CCCO4)c2C3=O)CC1,-,.,-,-,-,-
Cc1ccc(C(C[N+](=O)[O-])c2c(N)n(C)c(=O)n(C)c2=O)cc1 (stereo unspecified),.,-,-,-,-,-
CCC(=O)c1ccc(OCC(=O)Nc2cccc(S(=O)(=O)N3CCCCCC3)c2)cc1,-,.,.,13.1,.,-
Cc1ccc(NC2=C(N3CCOCC3)C(=O)c3ccccc3C2=O)cc1,-,41.0,-,-,-,.
C[C@@H]1CCCCO[C@@H](CN(C)C(=O)Nc2ccc3c(c2)OCO3)[C@@H](C)CN([C@H](C)CO)C(=O)c2cc(NC(=O)NC3CCCCC3)ccc2O1,-,.,.,.,.,.
CCC(=O)N1CCC2(CC1)CN(C(=O)Cc1ccccc1)[C@@H](CO)c1c2c2ccc(OC)cc2n1C,.,.,.,.,.,-
SMILES,Mtb BioA inh,RecA intein inh,Rv3671c inh,FadD28 binding,UGM FP inh,TcdB GH inh
CCNC(=O)C[C@H]1CC[C@@H]2[C@@H](COc3ccc(NC(C)=O)cc3C(=O)N2C)O1,-,.,.,.,.,25.0
COc1ccc(NC(=O)c2cccc(N3C(=O)c4cccc([N+](=O)[O-])c4C3=O)c2)cc1,-,-,-,-,-,-
C[C@H](CO)N1C[C@H](C)[C@@H](CN(C)C(=O)C2CCC2)Oc2cc(C#Cc3ccncc3)ccc2S1(=O)=O,-,.,.,.,.,-
CCOC(CCNC(=O)c1cn(CCOC)c(=O)c2c1c1ccccc1n2C)OCC,-,-,-,-,-,21
CC(C)C1Nc2c(O)cc(Cl)c([N+](=O)[O-])c2C2C=CCC21 (stereo unspecified),-,-,.,25,.,-
Cc1ccc(C)c(NC(=S)/C(=C(\[O-])c2ccc(OC(F)F)cc2)[n+]2ccccc2)c1,-,33,-,-,-,-
COc1cc(C(=O)Nc2scc(-c3ccccc3)c2C(=O)O)cc(OC)c1OC,-,.,-,-,-,13.1
CC1=NN(c2ccccc2)C(=O)/C1=C\c1cn(-c2ccccc2)nc1C,.,-,-,-,-,-
COC(=O)C[C@H]1CC[C@@H]2[C@@H](COc3ccc(NC(=O)c4ccc(OC)cc4)cc3C(=O)N2C)O1,-,.,.,.,.,12
CN1C[C@@H]2[C@H](c3ccccc31)[C@H](CO)N2C(=O)Nc1ccccc1,-,.,.,.,.,.
CC(Oc1ccc2c(-c3ccccc3)cc(=O)oc2c1)C(=O)N1CCOCC1 (stereo unspecified),-,.,-,-,-,-
Cc1c(CCCC(=O)O)sc(N)c1C(=O)c1cccc(C(F)(F)F)c1,-,-,-,-,-,10.8
COCc1cn(CC[C@@H]2CC[C@H](NC(=O)Nc3ccc(OC)cc3)[C@H](CO)O2)nn1,-,.,.,.,.,-
C=CCn1c(-c2cccnc2Cl)nc2cc(Cl)c(Cl)cc21,-,-,-,-,-,.
CO[C@H]1CN(C)C(=O)c2ccc(NC(C)=O)cc2OC[C@@H](C)N(Cc2ccccc2F)C[C@H]1C,-,.,.,.,.,-
CCN(CC)CC(=O)Nc1cc(N(C)C)nc2ccccc12,-,-,-,-,-,-
C[C@@H]1CN([C@H](C)CO)S(=O)(=O)c2ccc(C#CC3CC3)cc2O[C@H]1CN(C)C(=O)C1CCC1,-,.,.,.,.,-
CC1(C)O[C@@H]2[C@H](O1)[C@@H](COS(=O)(=O)O)O[C@H]2n1cnc2c(N)ncnc21,.,.,-,.,-,.
COc1c2ccc(C(=O)NCCCCc3ccccc3)cc2nn1C,-,-,-,-,-,13.9
O=C(/C=C/c1ccc2c(c1)OCO2)c1c(O)n(CCc2ccccc2)c(=O)[nH]c1=O,-,-,-,-,25.7,-
COc1ccccc1-c1c(C)oc2cc(OC(=O)c3ccco3)ccc2c1=O,-,30.6,-,-,-,.
CCC(=O)N1CCC2(CC1)CN(C(=O)c1cnccn1)[C@@H](CO)c1c2c2ccc(OC)cc2n1C,.,.,.,.,.,-
COc1ccc(CC(=O)C2C(=O)N(C)c3ccccc32)cc1OC (stereo unspecified),.,.,.,-,.,11

# Screening data (PubChem)
